System: Vero E6 infected with SARS-CoV-2
Test: inhibition of SARS-CoV-2 cytopathic effect; higher = more antiviral protection, active = above 15
Details: 48 h

Measured: inhibition of SARS-CoV-2 cytopathic effect

CN(C)CCN(Cc1ccccc1)c1ccccn1 [tripelennamine]
inactive: 1 nM 1.72% | 8.33 nM 2.84% | 100 nM 0.58% | 833.33 nM -0.69% | 10000 nM -1.94%

O=C(c1cc(S(=O)(=O)Nc2ccccc2F)c(F)cc1Cl)N1CCN2CCC[C@@H]2C1
inactive: 1 nM 1.66% | 8.33 nM 2.06% | 100 nM 1.64% | 833.33 nM 8.06% | 10000 nM -1.59%

O=C(NCc1ccccc1)c1csc(Nc2ccncn2)n1 [thiazovivin]
inactive: 1 nM -2.48% | 8.33 nM 1.22% | 100 nM -1.94% | 833.33 nM -2% | 10000 nM -11.5%

NS(=O)(=O)c1cc(-c2nnn[nH]2)c(NCc2cccs2)cc1Cl [azosemide]
inactive: 1 nM 2.38% | 8.33 nM -0.55% | 100 nM 3.16% | 833.33 nM 9.99% | 10000 nM -3.43%

C=C1CCN([C@H](C)[C@](O)(Cn2cncn2)c2ccc(F)cc2F)CC1 [efinaconazole]
inactive: 1 nM -0.21% | 8.33 nM 1.69% | 100 nM 0.85% | 833.33 nM 0.56% | 10000 nM 2.84%

CN1CCN(c2nc(C3=C(c4c[nH]c5ccccc45)C(=O)NC3=O)c3ccccc3n2)CC1 [sotrastaurin]
inactive: 1 nM 0.12% | 8.33 nM 1.74% | 100 nM -0.57% | 833.33 nM -1.82% | 10000 nM 4.89%

Cc1ccsc1C(=CCCN1CCC[C@@H](C(=O)O)C1)c1sccc1C [tiagabine]
inactive: 1 nM 1.59% | 8.33 nM 1.98% | 100 nM 0.33% | 833.33 nM -3.02% | 10000 nM 0.65%

Reference: the supplement of paper PMC13380429
